Assay results: PubChem BioAssay AID2551 (National Center for Advancing Translational Sciences (NCATS), 2010)
The whole screen tested about 310,000 compounds, of which about 17,000 (5.5%) were called active. Not shown: some 11% with an inconclusive outcome. Calls follow the shape of the dose curve; as a rule, active = well fitted inhibition curve with a large enough effect; inconclusive = small, poorly fitted or top-dose-only effect, or effect the other way; inactive = no such curve, though single readings can be large or run the other way. Shown is part of a subset that was picked to be rich in actives.

The compounds below were run against Nuclear receptor ROR-gamma (Mus musculus) (UniProt P51450) (assay: qHTS for inhibitors of ROR gamma transcriptional activity). Details: Drosophila S2 Gal4-RORgamma UAS-luciferase reporter, 20 h; series mostly up to 53.6 µM.
Sequence of Nuclear receptor ROR-gamma (Mus musculus) (P51450 whole entry, looked up, the tested form may be a part): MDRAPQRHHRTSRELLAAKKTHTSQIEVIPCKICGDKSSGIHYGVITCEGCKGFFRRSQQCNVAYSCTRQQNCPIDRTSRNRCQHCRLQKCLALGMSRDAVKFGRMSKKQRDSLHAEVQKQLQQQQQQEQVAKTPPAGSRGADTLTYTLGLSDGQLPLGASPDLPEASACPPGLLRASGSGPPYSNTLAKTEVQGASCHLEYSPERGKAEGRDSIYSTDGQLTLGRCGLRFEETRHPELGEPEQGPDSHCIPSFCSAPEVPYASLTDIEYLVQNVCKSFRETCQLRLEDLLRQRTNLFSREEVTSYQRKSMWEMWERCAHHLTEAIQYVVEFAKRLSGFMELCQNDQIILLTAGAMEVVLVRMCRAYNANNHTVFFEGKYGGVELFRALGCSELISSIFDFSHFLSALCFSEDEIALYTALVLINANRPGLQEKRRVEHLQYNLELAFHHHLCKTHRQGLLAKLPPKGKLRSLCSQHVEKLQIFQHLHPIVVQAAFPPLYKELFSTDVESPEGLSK
Method in brief: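 Schneider cells (Drosophila), stable Gal4 DBD–ROR gamma + UAS-luc; 1 hr cmpd preincubation; Cu2+ induction 700 uM final; 20 hr ambient; luminescence.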
Also: nearly all actives have a fitted effect of over 60% in size.
Potency is read from the fitted curve at half-maximal effect.

Potency, inactive:
COc1cc(NC(=O)C2CC(c3ccccc3O)=NO2)c(OC)cc1Cl (centres undefined)
COc1cccc(NC(=O)C2C(c3ccccc3)C2(Cl)Cl)c1 (centres undefined)
CCCc1cc(=O)oc2c(C)c(OC(C)C(=O)NCC(O)c3ccccc3)ccc12 (centres undefined)
COc1ccc(CN2CCN(Cc3ccc(OC)c(OC)c3OC)CC2)cc1
O=C(Nc1ccccc1)/C(=C/c1ccc([N+](=O)[O-])cc1)NC(=O)c1ccccc1
COc1ccc(-c2nn(-c3ccccc3)cc2/C=C\C(=O)Nc2ccc(C(=O)O)cc2)cc1
O=C(O)CCCc1ccccc1
CC(=O)c1ccc(S(=O)(=O)N2CCN(C(=O)/C=C/c3ccc4ccccc4n3)CC2)cc1
COC(=O)Cn1c(O)c(N=NC(=O)OC)c2ccccc21
Cc1ccc2c(c1)C(c1ccccc1)N(C(=O)c1ccc(F)cc1)CC(=O)N2 (centres undefined)
O=C(CS(=O)(=O)Cc1ccccc1)NCC1CCCO1 (centres undefined)
Cn1c(C(=O)NCCc2ccsc2)cc2c(=O)n(C)c3ccccc3c21
Cc1cc(=O)oc2c3c(cc(OCC(=O)NCCC(=O)N[C@@H](C)C(=O)O)c12)OC(C)(C)CC3
Cc1c(S(=O)(=O)N2CC(C)CC(C)C2)c(=O)n(C)c(=O)n1C (centres undefined)
Cc1nc(COc2cc3oc(=O)cc(C)c3cc2Cl)cs1
CCC(C)(C)n1nnnc1C(c1ccc(OC)c(OC)c1)N1CCN(C(=O)c2ccco2)CC1 (centres undefined)
O=C(NCC(=O)N1CCN(c2ccccc2O)CC1)c1ccc2ccccc2c1
CCOC(=O)c1c(NC(=O)c2ccc(N3CCOCC3)c([N+](=O)[O-])c2)sc(C)c1C
COc1cc(/C=N/NC(=O)c2ccccc2)ccc1OS(=O)(=O)c1ccccc1
Cc1ccccc1/C=C\c1nc(O)c([N+](=O)[O-])c(=O)[nH]1
Cc1ccc(OCCCC(=O)Nc2ccc(N3CCOCC3)cc2)cc1
O=C(CN1CCOC1=O)N1CCCC(Nc2ccc(F)c(F)c2)C1 (centres undefined)
O=C(N/N=C/c1ccc(O)cc1)/C(=C/c1ccc([N+](=O)[O-])cc1)NC(=O)c1ccccc1
Cc1ccc(/C=N/NC(=O)Cn2ccc(C(F)(F)F)n2)o1
COc1cc2c(cc1/C=C1/NC(=O)N(c3ccccc3)C1=O)OCO2
O=S(=O)(c1ccc(F)cc1)N1CCN=C1SCc1cccc(F)c1
C=CCNC(=O)COc1coc(CN2CCN(Cc3ccccc3)CC2)cc1=O
COc1ccccc1/C=C/C=N/NC(=O)CN1CCN(Cc2ccccc2)CC1
COc1ccc(NC(=O)Cn2ncn3c(cc4ccccc43)c2=O)c(OC)c1OC
CCOC(=O)C1=C(C)NC(SC)=NC1c1ccccc1 (centres undefined)
Cc1ccc(Cl)cc1NC(=O)c1ccccn1
Cc1cc2oc(=O)cc(CN3CCN(Cc4ccccc4)CC3)c2cc1C
CCOc1ccc(NC(=O)CCCCCN2C(=O)[C@@H]3Cc4ccccc4CN3C2=O)cc1
CCOC(=O)c1cn[nH]c1NC(=S)Nc1ccccc1
COc1ccc2cc(S(=O)(=O)Nc3ccccn3)ccc2c1
NC(=O)CSc1c[nH]c2ccccc12
CN(C)c1ccc(S(=O)(=O)NCC(=O)NCC2CCCCC2)cc1[N+](=O)[O-]
COc1ccc(/C=C2\SC(=O)N(CCC(=O)NC3CCS(=O)(=O)C3)C2=O)cc1 (centres undefined)
COc1cc(C(=O)OC2CCOC2=O)c([N+](=O)[O-])cc1OC (centres undefined)
Cc1ccc(NS(=O)(=O)c2ccc(-c3coc(C)n3)cc2)c(C)c1
O=C(NCc1cccs1)c1ccc(CS(=O)Cc2ccccc2Cl)o1 (centres undefined)
CC(=O)c1ccc(N2CCN(C(=O)CCNC(=O)Cn3ccc4ccccc4c3=O)CC2)cc1
COc1ccc(C(C)NC(=O)C23CC4CC(CC(C4)C2)C3)cc1 (centres undefined)
Cc1cc(C)c(C(=O)CSc2nc(C)cc(=O)[nH]2)c(C)c1
Cc1ccc(C(=O)NCCNC(=O)c2ccccc2)cc1
Cc1ccc(C)c(NC(=S)NCC(c2cccnc2)N2CCOCC2)c1 (centres undefined)
O=C1CSC(c2ccccc2)N1c1nc(-c2ccc(Cl)cc2Cl)cs1 (centres undefined)
CSc1ccccc1NC(=O)c1ccc2c(c1)CCN2S(C)(=O)=O
O=C(C1CC(=O)N(c2ccc(F)cc2)C1)N1CCN(c2ccccc2)CC1 (centres undefined)
O=C1/C(=C/c2ccc3c(c2)OCO3)Oc2cc(OCC(=O)N3CC(O)C[C@H]3C(=O)O)ccc21 (some centres undefined)
Cc1noc(C)c1C(=O)NCCc1ccc(S(N)(=O)=O)cc1
COC(=O)c1ccc(COC(=O)c2cnc(Cl)c(Cl)c2)cc1
COc1cc(/C=N/NC(=O)c2cc(C)n(-c3ccc(F)cc3)c2C)cc(OC)c1O
C=CCN1C(=O)C(Cc2cccc(Cl)c2)S/C1=N/N=C/c1ccco1 (centres undefined)
CCOC(=O)CN/C=C(\C#N)c1ccc(F)cc1
N#Cc1c(-c2ccccc2)nc(SCc2cccc(C(F)(F)F)c2)[nH]c1=O
COC(=O)C1=C(O)/C(=C/c2ccc(OCC(=O)Nc3ccccc3)cc2)N=C1C

Potency, active:
COC(=O)c1ccc2c(=O)n(CC3CCCO3)c(=S)[nH]c2c1 (centres undefined) 2.82 µM
COc1ccccc1NC(=O)C1=C(C)Nc2nc3ccccc3n2C1c1cccs1 (centres undefined) 11.2 µM
Cc1nc(-c2ccc(Cl)cc2)sc1C(=O)CBr 5.01 µM
Cc1cccc(C(=O)NC(=S)N(C)C2CCCCC2)c1 1.78 µM
CN(C)c1ccc(/C=C/C(=O)c2ccc(O)cc2)cc1[N+](=O)[O-] 1.41 µM
C/C(=N\NC(=O)c1ccccc1F)c1ccccn1 0.631 µM
CC/C(=N\NC(=O)c1ccccc1Cl)c1ccc(Br)s1 11.2 µM
COc1ccc(/C=N/NC(=O)c2ccncc2)cc1CN1CCCc2ccccc21 11.2 µM
CC(C)(C)Nc1c(-c2cccs2)nc2ccccn12 6.31 µM
Cc1ccc(S(=O)(=O)N2CCOCC2)cc1C(=O)NC(=S)N(Cc1ccccc1)C(C)C 1.26 µM
COCCNc1nc(-n2nc(C)cc2C)nc2sc3c(c12)CCCC3 0.562 µM
Cc1ccnc(NC(=O)CCNS(=O)(=O)c2ccc(C)c(C)c2)c1 10 µM
